Eight compounds from PubChem BioAssay AID588763 (NMMLSC, 2011) can be followed below.

Structures are written as SMILES. Entries with a potency or affinity are not part of this list. A number with no mark means an inactive call. Active and inactive are the calls of the source. How the calls were made is not given here.

For this experiment, the target named is Beta-2 adrenergic receptor (Homo sapiens) (UniProt P07550). The experiment is described as follows: ADRB2 activation measured by internalization – cell-based, FAP fluorogen, flow cytometry, cherry pick 1, dose response (AID 588763). The settings on record: AM2.2-beta2AR cells, 90 min; series mostly up to 33 µM; activation (receptor internalization): at the top concentration.
Sequence of Beta-2 adrenergic receptor (Homo sapiens) (P07550 whole entry, looked up): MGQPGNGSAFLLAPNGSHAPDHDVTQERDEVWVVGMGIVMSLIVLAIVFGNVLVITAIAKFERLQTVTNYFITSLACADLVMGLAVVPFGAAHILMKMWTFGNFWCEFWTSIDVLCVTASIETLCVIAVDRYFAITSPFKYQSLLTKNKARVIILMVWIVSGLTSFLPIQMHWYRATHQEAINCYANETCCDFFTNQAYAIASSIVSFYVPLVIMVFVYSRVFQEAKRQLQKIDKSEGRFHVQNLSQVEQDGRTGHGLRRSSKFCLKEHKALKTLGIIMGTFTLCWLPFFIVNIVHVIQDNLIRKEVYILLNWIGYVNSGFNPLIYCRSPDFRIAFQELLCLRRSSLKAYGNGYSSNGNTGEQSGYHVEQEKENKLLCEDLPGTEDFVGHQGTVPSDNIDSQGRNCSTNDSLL
For the compound `COc1ccc(C(O)CNC(C)C)c(F)c1OC` (stereo not drawn), the “activation (receptor internalization)” value was -16.5%.

Turning to `CCNCC(O)c1cccc(O)c1` (stereo not drawn), the “activation (receptor internalization)” value was 19.5%.

Turning to `COc1cc(C(O)CNC(C)C)cc(F)c1OC` (stereo not drawn), the “activation (receptor internalization)” value was -4.23%.

As to `CC(NCc1ccc(Cl)c(Cl)c1)C(O)c1ccccc1` (stereo not drawn), the “activation (receptor internalization)” value is 10.7%.

On to `COc1ccc(OC)c([C@@H](O)[C@H](C)NC(C)(C)C)c1`, for which the call was inactive.

With `COc1ccc(OC)c(C(O)C2CCCCN2)c1` (stereo not drawn), the “activation (receptor internalization)” value was -1.51%.

Turning to `CC(CCc1ccccc1)NC(C)C(O)c1ccc(O)cc1` (stereo not drawn), the “activation (receptor internalization)” value was -5.05%.

Take `COc1ccc(OC)c2c1CCC1NCCOC21` (stereo not drawn): the “activation (receptor internalization)” value is -6.85%.
